Measured values from paper PMC10163288.
The list is a sample of the results. No count for the full screen is at hand.

B1: il10ra_site1_normal_mot_HHH_b2_00033_000000036_0001_41_54_H_._HHH_b1_00990_0001_0000100001_0000001_0 (protein)
chain: SSSDETEEASELAAEAIRLAIRLGDEEIFQELWELFKLVIREGDPEVTERLEELLEELRERSSSS
B2: il10ra_site1_sap_20_mot_HHH_b1_02766_af2_000000078_0001_42_56_H_._HHH_b2_04892_0001_0001000047_0000001_0_0001 (protein)
chain: SSSSDELSEEAMKLIERASELDQNGNPEEAKEVLERAEELAEEAGNRVLAWNIRFLLRRLSSSSS
B3: il10ra_site1_sap_22_mot_HHH_b2_03328_af2_000000127_0001_1_19_H_._HHH_b1_06177_0001_0000200023_0000001_0_0001 (protein)
chain: SSSSTQELYELLRRIVELDHKGNLEEAERLLEELEELARERNDPNIRMQVEFLEEIIRRNLSSSS
B4: il10ra_site1_normal_mot_HHH_b1_04514_000000156_0001_1_18_H_._HHH_b1_03241_0001_0000100007_0000001_0 (protein)
chain: SSSSYEEVKELIEEIIELAREGNPEEAEKVLRELERLAEELNNPAIRFVVRLLEEVIERQSSSSS
B5: il10ra_site1_sap_15_mot_HHH_b2_02354_af2_000000157_0001_40_56_H_._HHH_b1_07270_0001_0000500051_0000001_1_0001 (protein)
chain: SSSSSEQERAALRFAKWLIEIIEETGNPSARRSLEVMLWLLERINSEEAEELLKEAEELLSSSSS
B6: il10ra_site1_normal_mot_39ab2cb694c8b9c1dc7e65c0d672c93e_0001_000000036_0001_53_65_H_._HHH_b1_05574_0001_0000300023_0000001_0 (protein)
chain: SSSSSEEERIEELIEEAKELLERGNPEEALELVLEALRLAYQNRNAELLQELWRLAKEIASSSSS
B7: il10ra_site1_normal_mot_HHH_b2_05548_000000224_0001_41_54_H_._HHH_b1_07835_0001_0000100002_0000002_0_af2pred_0001 (protein)
chain: SSSSSDEEVEQLLEEAERLLKEGNPEEAAKVVAKAAELALELGNVELIKLVVELLRLIANSSSSS
B8: il10ra_site1_normal_mot_HHH_b1_00999_000000080_0001_41_55_H_._HHH_b1_01870_0001_0000600018_0000001_0 (protein)
chain: SSSSSSSEEEVEELLEEAKEIDDPREAARVLQEATHIALRNQNPELLRLVWEVVKRLGSSSSSSS
B9: il10ra_site1_normal_mot_HHH_b2_04945_000000076_0001_1_19_H_._HHH_b2_05056_0001_0000400022_0000001_0 (protein)
chain: SSSSTDELFEEVRRIIEEAVRLYREGNPEEARRLVEEALELAEENNNFALVFALEHLLRDLSSSS
B10: il10ra_site1_normal_mot_HHH_b2_07144_000000289_0001_1_18_H_._HHH_b2_04284_0001_0000200013_0000001_1 (protein)
chain: SSSSSENHRAYELSREAAELLRQGNEEEAREVLEEVKEIAEEANNPILEFAARAIEKAVNSSSSS
B11: il10ra_site1_normal_mot_HHH_b2_01032_000000296_0001_1_18_H_._HHH_b1_04384_af2_0001_0000600026_0000001_1 (protein)
chain: SSSSSDEEEELLELSRQAFELALRGNPEEAREVLEEAERLARELGDERLLRLVEELLQALSSSSS

These binders were tested against il10ra, Q13651 (assay: yeast display titration).
Chain of il10ra, Q13651 (Q13651 whole entry): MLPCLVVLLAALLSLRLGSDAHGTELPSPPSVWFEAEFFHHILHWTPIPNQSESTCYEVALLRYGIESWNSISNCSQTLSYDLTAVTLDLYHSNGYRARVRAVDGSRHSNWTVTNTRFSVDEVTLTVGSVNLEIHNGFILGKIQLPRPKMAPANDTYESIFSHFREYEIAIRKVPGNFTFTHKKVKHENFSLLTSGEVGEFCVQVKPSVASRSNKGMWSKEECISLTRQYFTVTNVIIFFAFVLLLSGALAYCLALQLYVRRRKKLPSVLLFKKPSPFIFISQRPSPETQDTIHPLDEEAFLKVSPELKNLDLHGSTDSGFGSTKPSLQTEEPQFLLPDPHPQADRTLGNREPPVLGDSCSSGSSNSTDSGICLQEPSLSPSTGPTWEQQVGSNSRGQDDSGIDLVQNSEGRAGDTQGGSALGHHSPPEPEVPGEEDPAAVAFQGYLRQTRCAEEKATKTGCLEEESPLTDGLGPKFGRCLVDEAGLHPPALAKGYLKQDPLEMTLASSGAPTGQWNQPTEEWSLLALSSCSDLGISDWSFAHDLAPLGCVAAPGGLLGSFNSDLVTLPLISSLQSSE

Apparent Kd, inactive:
B1 no binding seen
B2 no binding seen
B3 > 1.76 µM
B4 > 0.786 µM
B5 no binding seen
B6 no binding seen
B7 no binding seen
B8 no binding seen
B9 no binding seen
B10 no binding seen
B11 no binding seen
